Tau fibril ThT – qHTS for Inhibitors of Tau Fibril Formation, Thioflavin T Binding; Potency, µM (doses to about 57.4 µM), for inactives: at the highest dose activity, negative = inhibition, actives largely listed as inhibitors; Microtubule-associated protein tau (Homo sapiens), P10636; recombinant tau K18 P301L, heparin-induced fibrillization, ThT fluorescence; 2.1% of 270,000 active; further: potency means the concentration at half of the fitted maximal effect; nearly all actives have a fitted effect of over 55% in size
Target sequence (P10636 561-689 P618L limits assumed): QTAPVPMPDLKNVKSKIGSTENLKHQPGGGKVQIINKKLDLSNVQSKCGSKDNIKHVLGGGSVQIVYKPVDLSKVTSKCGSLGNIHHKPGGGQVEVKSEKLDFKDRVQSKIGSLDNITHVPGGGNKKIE
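ThT emission at 510 nm, taken 1 hr after adding 30 uM dye, quantifies aggregates formed when 20 uM heparin acts on human tau K18 P301L for 6 hr at 37 C.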
Tau fibril FP – qHTS for Inhibitors of Tau Fibril Formation, Fluorescence Polarization | K18 P301L tau heparin fibrillization, Alexa594 FP, 6 h | Potency, µM (highest dose often 57.7 µM), for the others: at the highest dose activity, negative = inhibition, most hits filed as inhibitors | 0.39% of 280,000 active | AID 1468, 2008; further: potency means the concentration at half of the fitted maximal effect; nearly all actives have a fitted effect of over 55% in size
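Human K18 P301L fragment (15 uM unlabeled plus 0.24 uM Alexa 594-labeled) in 100 mM sodium acetate pH 7 with compound, aggregation induced by 20 uM heparin for 6 hr at 37 C. ThT (30 uM) added for 1 hr, then Alexa 594 FP read.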
Tau fluor cs – Counterscreen qHTS for Inhibitors of Tau Fibril Formation, Fluorescence Polarization; tau K18 P301L Alexa594 fluorescence, heparin fibrillization; Potency, µM (top dose mostly 57.7 µM), for inactives: at the top dose activity change, negative = decrease; 0.93% of 280,000 active; AID 1463, 2008; further: potency means the concentration at half of the fitted maximal effect; nearly all actives have a fitted effect of over 55% in size
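Human tau K18 P301L (15 uM unlabeled, 0.24 uM Alexa 594-labeled) in 100 mM sodium acetate pH 7 with 20 uM heparin, 6 hr at 37 C. ThT 30 uM added, 1 hr ambient; Alexa 594 FP and total fluorescence read at 555/632 nm.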
Coupling enz – qHTS Assay for Inhibitors of Fructose-1,6-bisphosphate Aldolase from Giardia Lamblia: Coupling assay counterscreen | coupling enzyme system counterscreen, AmpLite Red fluorescence | activity change, negative = inhibition, % at 58.2 µM, hits read low | 0.67% of 290,000 active | AID 2472, 2010; in the data active means activity change below about -30%
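First, compound is pin-transferred into glyceraldehyde-3-phosphate coupling-enzyme reagent at 57.5 uM final and held 10 min at RT. Next, substrate, coupling system and AmpLite Red are added. After 20 min RT, fluorescence (525/598 nm) is read.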
Sfp PPTase inh – qHTS Assay for Inhibitors of Bacillus subtilis Sfp phosphopantetheinyl transferase (PPTase); 4'-phosphopantetheinyl transferase ffp (Bacillus subtilis), Q9F4F7; Potency, µM, for inactives: largest response in the series, negative = inhibition, actives largely listed as inhibitors; Biochemical Sfp PPTase activity, qHTS; 3.5% of 310,000 active;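 further: the enzyme is Sfp with the accession as filed and its product quenches rhodamine fluorescence; potency means the concentration at half of the fitted maximal effect; 0% = enzyme reaction without inhibitor and -100% = no enzyme wells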
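After 15 min at room temperature with compound, 15 nM Sfp received 5 uM rhodamine-CoA plus 12.5 uM BHQ-2-ybbR (50 mM Hepes pH 7.6, 10 mM MgCl2). Rate came from the fluorescence difference over 30 min, ex 525/em 598 nm.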
The depositor's hits bear a star; ? = inconclusive; nt = no result shown; [ ] = remark or other dose. A selection: hits, their analogues and other compounds. The true share with any hit is near 5.2%. Unless noted, the call rests on the fitted dose curve; in most records, active means well fitted curve in the direction sought with a large enough effect; inconclusive means small, poorly fitted or top-dose-only effect, or another doubt; inactive means no such curve, though single readings can be large; an effect the other way counts as inactive or inconclusive. Unless noted, on the % scale 0 is the no-effect control and ±100 the full control effect.

SMILES | Tau fibril ThT | Tau fibril FP | Tau fluor cs | Coupling enz | Sfp PPTase inh
CCn1c(=O)cc(OCC(=O)NCCc2cccc(C)c2)c2ccccc21 | -13.1% | 4.3% | -13.1% | -0.4 | 79.4µM*
CSc1nsc(SC)c1C(=O)NCCNS(=O)(=O)c1ccc(C)cc1 | -18.4% | -1.6% | -12.3% | 0.1 | 50.1µM*
CCc1cc(C(C)=O)c(O)cc1OCCCCCC(C)(C)c1nn[nH]n1 | -16.1% | 10.6% | -2.4% | 17.4 | 11.5%
COC(=O)CCCC1=CC2=CC(=O)C(C)(OC(=O)c3cccs3)C(=O)C2=CN1C1CCCC1 (stereo not drawn) | 25.1µM* | ? | -16.9%[11.6 µM] | -43.2* | -1.3%
CCC(CO)NC(=O)C(=O)Nc1c2c(nn1-c1ccc(F)cc1)CSC2 (stereo not drawn) | ? | -7.5% | -14.1% | nt | nt
Cc1cc(NC(=O)COc2cccc3cccnc23)no1 | ? | 1.6% | -10.6% | -32.0* | -26.4%
O=C(c1cc(-c2ccco2)nc2ccccc12)N1CCN(c2ccc(F)cc2)CC1 | -15.7% | 13.9% | -14.7% | -16.2 | 25.1µM*
CCCC(C)c1nnc(NC(=O)CN2C(=O)c3ccccc3C2=O)s1 (stereo not drawn) | -2.5% | -2.0% | -6.9% | -1.4 | 44.7µM*
Fc1ccccc1Nc1nc2c(s1)CCc1ccccc1-2 | -8.1% | 1.7% | -8.8% | -69.5* | 3.16µM*
Fc1ccc(-n2c(-c3ccco3)n[nH]c2=S)cc1 | nt | nt | nt | 2.3 | 79.4µM*
CCc1cc2c(c(CC)n1)CCC(=O)N2Cc1ccc(-c2ccccc2-c2nn[nH]n2)cc1 | -7.9% | -13.3% | -8.6% | 12.8 | -2.4%
CCOc1ccc(N2CC(c3nc4ccccc4n3CCCOc3ccccc3OC)CC2=O)cc1 (stereo not drawn) | ? | -8.4% | -11.9% | nt | nt
CCSc1nc2ccccc2n1C(=O)/C=C\c1ccc(OC)c(OC)c1 | 10µM* | ? | -17.5% | -2.0 | 50.1µM*
COc1oc(=O)c2cc(N)ccc2c1Cl | nt | nt | nt | 1.3 | -1.6%
CCc1ccc2[nH]c(=O)c(C(c3nnnn3CCOC)N3CCN(c4ccccc4)CC3)cc2c1 (stereo not drawn) | ? | -3.8% | -14.9% | -9.1 | 31.6µM*
COc1cc(/C=N/Nc2nc3ccccc3s2)ccc1OC(=O)c1ccccc1F | ? | 11.8% | 7.08µM*[quencher] | -2.1 | 3.8%
O=C(O)CCCN1C(=O)/C(=C\C(Cl)=C\c2ccccc2)SC1=S | nt | nt | nt | 0.4 | -28.4%
CCNC(=S)N/N=C(\C)c1ccco1 | -1.8% | 4.1% | 1.6% | 2.6 | 56.2µM*
O=c1nc(N/N=C/c2c[nH]c3ccccc23)cn[nH]1 | nt | -2.5% | -17.9% | -0.2 | 50.1µM*
Clc1ccc(OCCCN2CCCCC2)c(Br)c1 | -10.9% | 3.7% | -13.5% | -0.3 | -21.5%
Cc1ccc2c(c1)C(C)CC(C)(C)N2C(=O)CN1CCN(C)CC1 (stereo not drawn) | nt | -2.4% | 1.9% | 0.3 | 56.2µM*
CCCCOc1ccc(C(=O)N(Cc2ccc(C(C)C)cc2)C2CCS(=O)(=O)C2)cc1 (stereo not drawn) | -9.9% | 0.4% | -11.3% | nt | nt
CCCC(=O)N(c1ccc2oc(C)c(C(C)=O)c2c1)S(=O)(=O)c1ccc(C)cc1 | -6.4% | -6.1% | -9.2% | nt | nt
CCCNC(=O)COC(=O)/C=C/c1ccco1 | 5.2% | 0.8% | -0.7% | -12.9 | ?
Cc1cccc2c1c(N=NC(N)=S)c(O)n2C1OC(CO)C(O)C(O)C1O (stereo not drawn) | nt | nt | nt | -0.3 | 50.1µM*
SMILES | Tau fibril ThT | Tau fibril FP | Tau fluor cs | Coupling enz | Sfp PPTase inh
O=c1cc(CN2CCOCC2)c2ccc(O)c(O)c2o1 | nt | nt | nt | -17.4 | 44.7µM*
CC(=O)NC1=C(N(C)C2CCS(=O)(=O)C2)C(=O)c2ccccc2C1=O (stereo not drawn) | 25.1µM* | ? | -22.4% | -70.5* | -8.7%
Cc1cccc(NC(=O)c2sc3nc(N4CCOCC4)c4c(c3c2N)CC(C)(C)OC4)c1 | -9.1% | -1.9% | -25.4% | nt | nt
Cc1c(O)ccc2c(CN3CCN(Cc4ccccc4)CC3)cc(=O)oc12 | nt | nt | nt | 1.9 | 9.2%
Cc1ccc(/C=C/C(=O)Nc2cccc(S(=O)(=O)N3CCOCC3)c2)o1 | 6.0% | ? | 5.4% | -9.3 | 12.6µM*
CC(=O)NNC(=S)NC(=O)c1ccccc1 | -4.9% | -1.3% | 2.6% | -0.6 | 17.8µM*
CSc1ncc(C(=O)Nc2ccccc2C(=O)c2ccccc2)c(C)n1 | -5.5% | -0.5% | -6.7% | nt | nt
CCOc1ccccc1NC(=O)CN1C(=O)CC(c2ccco2)Sc2ccccc21 (stereo not drawn) | -19.5% | 5.3% | -15.2% | nt | nt
CCOC(=O)c1ccc(CN(Cc2ccc(F)cc2)S(=O)(=O)c2ccc(F)c(C(=O)Nc3cc(Cl)ccc3OC)c2)cc1 | 8.7% | -5.4% | -3.3% | nt | nt
CC(NC(=O)c1ccc(Cl)s1)C1CCCO1 (stereo not drawn) | -10.3% | -2.5% | -4.2% | 0.2 | -13.2%
Cc1nn(-c2ccccc2)c(-n2cccc2)c1C(=O)NCCc1ccc(Cl)cc1 | -17.4% | 10.9% | -6.3% | nt | nt
COc1cc(/C=C2/CC/C(=C/c3ccc(O)c(OC)c3)C2=O)ccc1O | 0.891µM* | ? | -22.4% | -1.2 | ?
N[C@@H](CCC(=O)N[C@H](CSN=O)C(=O)NCC(=O)O)C(=O)O | ? | ? | -20.9% | nt | nt
O=C(CCn1c(=O)c2cccn2c2cccnc21)NCc1ccccc1F | 0.1% | -2.6% | -4.5% | nt | nt
N=C1/C(=C\c2coc3ccccc3c2=O)C(=O)N=C2SC(c3ccncc3)=NN12 | 12.6µM* | ? | -24.5% | 5.7 | -18.6%
S=C(NCC1CCCO1)Nc1ccc(Nc2ccccc2)cc1 (stereo not drawn) | ? | 5.4% | ? | 3.5 | 18.0%
Nc1c(Cl)ncnc1N/N=C/c1cccc(O)c1 | ? | 9.0% | ? | -0.7 | 56.2µM*
O=C(CN1C(=O)COc2ccc(S(=O)(=O)N3CCCCCC3)cc21)Nc1cccc(Cl)c1 | -2.3% | ? | ? | nt | nt
Cc1c(N)cc(N)cc1C(=O)O | nt | -9.8% | -7.8% | -34.7* | -20.3%
COc1ccccc1Nc1nn2c(=O)c3ccc(C(=O)NC4CCCCC4)cc3nc2s1 | 0.1% | 7.9% | -10.4% | nt | nt
CC[C@H](C)[C@H](NC(=O)[C@H](CCC(=O)O)NC(=O)[C@@H](N)CO)C(=O)N[C@@H](CCC(N)=O)C(=O)N[C@@H](CC(C)C)C(=O)N[C@@H](CCSC)C(=O)N[C@@H](Cc1cnc[nH]1)C(=O)N[C@@H](CC(N)=O)C(=O)N[C@@H](CC(C)C)C(=O)NCC(=O)N[C@@H](CCCCN)C(=O)N[C@@H](Cc1cnc[nH]1)C(=O)N[C@@H](CC(C)C)C(=O)N[C@@H](C)C(=O)N[C@@H](CO)C(=O)N[C@H](C(=O)N[C@@H](CCC(=O)O)C(=O)N[C@@H](CCCNC(=N)N)C(=O)N[C@@H](CCSC)C(=O)N[C@@H](CCC(N)=O)C(=O)N[C@@H](Cc1c[nH]c2ccccc12)C(=O)N[C@@H](CC(C)C)C(=O)N[C@@H](CCCNC(=N)N)C(=O)N[C@@H](CCCCN)C(=O)N[C@@H](CCCCN)C(=O)N[C@@H](CC(C)C)C(=O)N[C@@H](CCC(N)=O)C(=O)N[C@@H](CC(=O)O)C(=O)N[C@H](C(=O)N[C@@H](Cc1cnc[nH]1)C(=O)N[C@@H](CC(N)=O)C(=O)N[C@@H](Cc1ccccc1)C(=O)O)C(C)C)C(C)C | nt | nt | nt | 0.4 | 3.4%

Bioassay records (PubChem BioAssay)
